Mtb hypoxia inh – reduces hypoxia-regulated biosensor signal in M. tuberculosis; M. tuberculosis hypoxia-regulated fluorescent reporter, fluorescence; fluorescence inhibition, % (test concentration not listed); 300,000 compounds, 0.1% hits; in the data active means fluorescence inhibition mostly above about 23%, no sharp cut-off; inactive means mostly below about 17%
ugtP null kill – growth inhibition of S. aureus ugtP deletion strain. growth inhibition, % (test concentration not listed). S. aureus RN4220 ugtP deletion, OD600 growth, 16 h. 330,000 compounds, 0.54% hits. AID 1259309; in the data active means growth inhibition above about 68%
CCHFV vOTU inh – CCHFV vOTU protease inhibition | AID 651958 | 370,000 compounds, 0.55% hits | inhibition, % at 11.5 µM | Pep-AMC fluorescence; in the data active means inhibition above about 30%
PriA SSB inh – inhibitors of Klebsiella pneumoniae PriA binding to SSB C-terminal tail. AlphaScreen SSBct-PriA binding, biotinylated peptide. inhibition, % at 33 µM. 430,000 compounds, 0.6% hits. AID 1272365; in the data active means inhibition mostly above about 37%, no sharp cut-off; inactive means mostly below about 20%
Sa RN4220 lethal – kills Staphylococcus aureus RN4220 | S. aureus RN4220 growth, OD600, 16 h | inhibition, % (concentration not given with the values) | 330,000 compounds, 0.33% hits | AID 1259311; in the data active means inhibition above about 85%
Numbers stand for hits; 0 = inactive; - = no result shown; ! = a repeat was not active. Rows were chosen to be rich in hits. Some 1.4% of all compounds tested hit in one or more screens of this group.

SMILES	Mtb hypoxia inh	ugtP null kill	CCHFV vOTU inh	PriA SSB inh	Sa RN4220 lethal
COc1ccc(OC)c(-c2nnc3n2N=C(c2ccc(OC)c(OC)c2)CS3)c1	0	0	0	0	0
COc1cc(/C=N/NC(=O)c2ccncc2)c([N+](=O)[O-])cc1OC	-	-	0	-	-
O=C(CCCCCN1C(=O)C2C3C=CC(C3)C2C1=O)Nc1ccc(Cl)cc1 (centres undefined)	-	-	0	-	-
CN1CCN(N=Cc2cccc(Cl)c2Cl)CC1	0	0	-	0	0
Nc1nn2c(-c3ccccn3)nnc2s1	-	-	-	59.6	-
Cn1cnc2c(cnn2C2CCS(=O)(=O)C2)c1=O (centres undefined)	-	-	-	0	-
Cc1nc(N2CCN(C(=O)Nc3ccc4c(c3)OCCO4)CC2)cc(-n2ccnc2)n1	-	-	-	0	-
CC1=NN(c2nc(-c3ccc(Cl)cc3)cs2)C(=O)C1	0	0	0	0	0
CC(C)COc1ccc(C(=NO)c2ccccc2)cc1	0	86.3	-	0	0
CCCN1CCCc2cc(CCNS(=O)(=O)Cc3ccccc3)ccc21	-	-	-	94	-
Cc1cc(C)c2nc(N(Cc3ccccn3)C(=O)c3ccc4ccccc4c3)sc2c1	-	-	-	0	-
NC1CCN(c2c(F)cc3c(=O)c(C(=O)O)cn(C4CC4)c3c2Cl)C1 (centres undefined)	-	100	0	0	100
CCOC(=O)c1c(NS(=O)(=O)c2ccccc2)n(CCc2ccccc2)c2nc3ccccc3nc12	-	-	-	0	-
Cc1cc(C)nc(SC2=CS(=O)(=O)c3ccccc32)n1	0	0	0	0	0
COc1cc(C=NNc2nc(Nc3ccccc3)nc(-n3nc(C)cc3C)n2)cc(OC)c1OC	0	0	-	0	0
O=C1OC(c2cccs2)=N/C1=C\c1ccc(-c2ccc(Cl)cc2Cl)o1	-	-	-	0	-
Cn1c(SCCC#N)nnc1-c1ccc(F)cc1	0	0	-	-	0
O=C(Nc1ccc(F)c(F)c1)C(=O)N1CCC(Cc2ccccc2)CC1	-	-	-	0	-
Cc1ccccc1NC(=S)N/N=C/c1ccc(O)cc1O	-	-	0	-	-
CC(CC(=O)Nc1nc(-c2ccccn2)cs1)NC(=O)c1ccccc1 (centres undefined)	-	-	-	75	-
Cc1ccc(C(=O)COC(=O)CSc2cccc3cccnc23)c(C)c1	-	0	0	78	0
O=C(Nc1ccc2c(c1)OCO2)N1CC(Oc2nc3c(C(F)(F)F)cccc3s2)C1	-	-	-	0	-
COc1ccc(CC(=O)Nc2cc(C)nn2-c2nc3c(cnn3-c3ccc(F)cc3)c(=O)[nH]2)cc1	-	-	-	0	-
O=C(Cc1csc(Nc2cccc(Cl)c2)n1)NCCc1c[nH]c2ccccc12	-	-	-	36.0	-
Cn1cccc1C(=O)OCc1ccc(C(C)(C)C)cc1	0	94.2	0	0	0
SMILES	Mtb hypoxia inh	ugtP null kill	CCHFV vOTU inh	PriA SSB inh	Sa RN4220 lethal
CCCN1CCCc2cc(CCNS(=O)(=O)c3ccc(Br)cc3)ccc21	-	-	-	52	-
CCN1CCN(Cc2ccc(O)c3ncccc23)CC1	-	-	-	123.0	-
CSc1ccc(/C=C(\NC(=O)c2ccccc2F)C(=O)N2CC3CC(C2)c2cccc(=O)n2C3)cc1 (centres undefined)	-	-	-	0	-
O=[N+]([O-])c1nn(-c2cccc(Cl)c2)n(O)c1=NC1CCCCC1	-	-	-	90.3	-
COc1ccccc1/C=N/Nc1ccccc1[N+](=O)[O-]	-	-	-	0	-
O=C(C=Cc1ccccc1)c1cc(Br)ccc1O	0	0	0	0	0
Cc1ccc2c(c1)sc(-c1ccc(N(C)C)cc1)[n+]2C	-	100.7	0	0	99.9
Cc1nc(N2CCC(NC(=O)Cn3cnc(C)c(C)c3=O)CC2)cc(C(F)(F)F)n1	-	-	-	0	-
O=[N+]([O-])c1ccccc1Nc1cccc(F)c1	0	0	0	49	0
Cc1ccc(NC(=O)C(=O)N2CCC(Cc3ccccc3)CC2)c([N+](=O)[O-])c1	-	-	-	39.0	-
O=[N+]([O-])c1ccccc1Nc1ccccc1	0	0	0	70	0
COc1cnc(-c2ccccn2)nc1Cl	-	-	-	0	-
CCc1nnc(NC(=O)c2cc(Cl)ccn2)s1	0	0	0	81.2	0
COc1ccc(OC)c(Nc2nc(CC(=O)Nc3ccc(C)cc3)cs2)c1	-	-	-	31	-
O=C(C1c2ccccc2Oc2ccccc21)N(CCc1cccs1)C1CC1	-	-	-	0	-
COC(=O)CC/C(C)=N\Nc1ccc([N+](=O)[O-])cc1[N+](=O)[O-]	-	-	0	-	-
Cc1ccc(N=c2scc(C)n2CCCN2CCOCC2)c(C)c1	-	-	-	0	-
CCOc1ccc(-c2cc(=O)n(CC(=O)Nc3ccc(C(C)=O)cc3)cn2)cc1	-	-	-	0	-
CN(C)c1ccc(/C=c2/c3ccccc3n3c2cc(-c2ccc(Cl)cc2)[n+]3C)cc1	-	-	-	0	-
c1ccc(Nc2ccc(N3CCNCC3)nn2)nc1	-	-	-	56.0	-
CC(C)S(=O)(=O)c1cccc(C(=O)Nc2nnc(Cc3cccs3)o2)c1	-	-	-	41.0	-
O=C(NCCCSc1ccccc1)c1cc(Br)ccc1O	0	0	0	0	83
CC1=CC(C)[C@H](C=Nn2c(=O)[nH]c3c([nH]c4ccc(Br)cc43)c2=O)C(C)C1 (some centres undefined)	0	66	-	0	0
CN(C)c1oc(-c2ccc(OCc3ccccc3)cc2)nc1C#N	0	0	0	0	0
Cc1ccc(-c2csc(NCCn3c(-c4ccncc4)nc4cc(C(F)(F)F)ccc43)n2)cc1	0	0	0	0	94
SMILES	Mtb hypoxia inh	ugtP null kill	CCHFV vOTU inh	PriA SSB inh	Sa RN4220 lethal
O=C(c1cccc(C(F)(F)F)c1)N1CC(n2cc(-c3ccccc3)nn2)C1	-	-	-	0	-
C=CCn1c(SCCCN2C(=O)c3ccccc3C2=O)nnc1-c1nnc(SCCCN2C(=O)c3ccccc3C2=O)n1CC=C	-	-	-	0	-
CCC(C)/C=C(C)/C=C/C1=CC2=C(Cl)C(=O)C(C)(OC(C)=O)C(=O)C2=CO1 (centres undefined)	-	0	-	45.2	0
COc1cccc(-c2cc(C(F)(F)F)nc(-n3cncn3)n2)c1	0	0	0	0	0
O=C(NCCCn1ccnc1)Nc1cc(Cl)cc(Cl)c1	-	-	-	56.5	-
COc1ccc(CNC(=O)COC(=O)c2cccn2C)cc1	0	0	0	0	0
Oc1cc(Cl)cc2cccnc12	-	-	-	84	-
CCn1c(-c2ccccc2)c(C(=O)CCl)c2ccccc21	0	99.4	0	0	97.3
O=C(COC(=O)c1ccc(Cl)cc1)NC(=O)NC1CCCC1	0	0	0	0	0
O=C(COC(=O)c1ccc(O)cc1)Nc1nnc(-c2ccccc2)o1	-	-	-	59	-
COc1cnc(-c2ccccn2)nc1N(C)C	0	0	0	98.4	0
O=C(NC(=S)Nc1ccc(N2CCOCC2)cc1)c1cccc(Cl)c1	0	92.7	0	0	0
